In PubChem BioAssay AID1508600 (Functional Genomics Laboratory (NCATS/FGL), 2020):
In all, about 53,000 sequences went through this assay and about 3,700 (7%) were called active.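 The calls were made as follows: active = gene knockdowns whose robust z-score for IL-1 alpha signal is at least 2 or at most -2, so actives lie on both sides; inactive = the rest.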 Shown is part of a subset that was picked to be rich in actives.

Assay: Components of the Cytosolic LPS Sensing Pathway: Gene Identification via Genome-wide siRNA Screen;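 also: robust z of the log signal after scaling to non-targeting control siRNA wells of the plate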
Settings: RAW264.7 macrophages, IL-1a HTRF, actives lie on both sides, screened at 100 nM (by protocol), cells primed 5 h with Pam3CSK4 first
Summary of the method: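 IL-1a HTRF of supernatants after 24 hour LipidA transfection of Pam3CSK4-primed (5 hours) RAW264.7 cells, 48h post-siRNA transfection (100 nM). Scores: percent of plate negative-control median, then log-based robust z-score.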

z-score, active:
GGUGCAGGACCAUUUCCAUTT against Slc10a6 3.25
CCUUAUAGUCCAGUAUUUUTT against Slf2 2.71
GGAAGAGGUCUUUAAUACATT against Kif4 2.86
GGACAGAUGAUGAAGUUGUTT against Hsp90b1 -2.24
CCCAGUGUCAUUCAGUAUUTT against Phactr3 2.13
GGACUUACAUGGAAUUUUATT against Eftud2 -2.07
GGAAACAGGUCUGUCCCAATT against Ankle1 -2.22
GCCCUUUUCAUUCUCCAGATT against Zdhhc25 4.39
GGUGGAAGCACAGAGUUGCTT against Prdm15 2.14
CCACACUUAGUCAUUUUCUTT against Paral1 -2.06
GGAAGAGAGCCUCUGCCAATT against Ccnb2 2.28
GGAUCAGUACCUGUGAUGGTT against Adamdec1 -2.07
GCCCUCCAACCUCGAUAACTT against Shisa7 2.9
GGACGAGGACCAGCUAGAATT against Txn2 -2.07
CCAGGAGGAUACAAUCCCUTT against Rgs3 -3.38
GCUUUUACCGUUACGUCUUTT against Uggt1 2.18
GCAGAACACCGCUGGAAGUTT against Pard3 3.14
GCGAGAUGGAAGGAUCUUGTT against Anapc13 5.28
GGGCCACAGCUUAAUACUGTT against Ptov1 3.28
GGGAAGUUAUAAUGGAAGUTT against Rps15a 2.46

z-score, inactive:
CCUCGAUUAUAGCAAUACUTT against Slc16a14 1.36
GAAAUGUCCAUCCAAAAGCTT against Sprr2k 0.602
GGAUUAGGAAUCACAGUAGTT against Fam78a 0.675
GGCCAAAAAGGAGGCACCATT against Rps15 0.662
GCAUUUUAAUGCGCCAGUUTT against Atp2c1 -0.164
GGGAGCUUUGGAAAUUUUATT against Zbtb3 0.451
CCUCUCCUGCUCUGACAUATT against Olfr933 0.541
GGUGUUUGGCGAUAAUAAGTT against Zdhhc15 -0.237
GGAAAGAAUAGCAGCGUGGTT against Echs1 1.14
GCGAGACAAUUGUUAUUGATT against Zmym2 -1.05
GGCCAUGGAAGCUGUUGCUTT against Pgam2 -0.264
GGUUCAGUCAAGAAUUGCUTT against Clec4e 1.68
GCUGUCGAUAGAAAAAAUCTT against Scml2 0.566
GGGCAAUUUGUUCGACCCATT against Abca2 -0.14
GGGCCUGGAAAACAUUGACTT against Ndufa1 -0.316
CCUUCAACACCAGUUUGGGTT against Olfr1393 0.45
GGCAACACACUGUCAUUUCTT against Il9 -1.06
GCUUGAUUAUUGUGUGUCCTT against Olfr786 -1.53
GCUCAUCUUAUCCUCUAAGTT against Cts7 0.391
GCAUUGUCCGAGGUUUAUUTT against Tspan33 0.64
GGAAGGUAUCUGAGGUCCGTT against 2810408A11Rik -0.106
GGUGAUGUUUUAUGGCAGGTT against Olfr1335 0.329
CCACUAAGUCCCAUGCUAGTT against Glycam1 0.188
CCACAAAGAAUGCAUUACUTT against Eml3 -0.912
GCAACCUGUCCCUUCUUGATT against Olfr225 1.53
CGUUGAACUAGCAGUGGACTT against Arel1 0.304
GCAAUACUUAUCCAUUGCGTT against Msx3 -0.42
GGACACAACAAGUCUUAUGTT against Prg2 -0.876
GCCGCUACCUAUGAUGUCCTT against Kcne4 0.385
GGCCAUUGAUCAAGACAAGTT against Glyat 1.66
GGCCAUUCAGAAGAUGCAGTT against Snapc2 -0.852
CCUAAUCUAGAGCAACACATT against Ankrd34c -1.67
GGCAACAUUAGAAGACAGUTT against Tfb1m -0.591
GCCAAACUUAGCGUGCUCATT against Dgkk 0.607
GGAGAUUUAUACACACUUGTT against Snx17 0.615
GGAAAAAUGGCAACUUCAATT against Dock3 0.766
GGCCUCUUAUGUCAACCUGTT against Rpsa -1.57
GGACACUUCCAAACUGACCTT against Tiparp -1.43
GGAAACCGUUCUCAUUAAATT against Mrpl30 0.599
GGUUAUUGGCACUUUUAGATT against Ect2 0.0504
GCAGUACGCUGCAUUUAAATT against Mtrf1l 0.551
CCAUCGGGAUUGACUAUGGTT against Dnajc27 -0.878
GGACCUAAGCAUUUUACAUTT against Traf2 -0.143
GGCUAUGCUUUUGUCCAGUTT against Raly -0.392
CCUUCAUUGUGAUUGACAUTT against Ptpn11 -0.55
GCCCUACCCUCAUCAUAAATT against Tmem94 -1.36
GGCCAUAAACAACCAUUUATT against Ppp1r1b 0.747
CCGCUUGCUCAUUGUAUCATT against Ruvbl2 -0.976
GGUUGUGAACAGUCCACCCTT against Ski 0.461
GGGACUGAGGACUACAUUCTT against Eif1b -1.17
GCCCACGUACAGAAAACAGTT against Aox2 -1.72
GGAAGUCCACGAAACUAAATT against Prl3d1 0.359
CCUGACAGCACUUUGUGGATT against Arhgef4 0.481
CGAGAGUCUAACCAAGUACTT against Arhgdib -1.89
CGCUGCAUUAAAGACUAAATT against Kcnj10 0.414
GCUUGAUAGGGAACUUAAUTT against Olfr805 -1.57
GGGAUCUUUUACUCAUACUTT against Olfr862 -1.95
GGAGACAUUCACUGUCUUCTT against Ephb4 -0.322
GCAGCCUUCGUGAGUCUGUTT against Asb1 -0.666
GCAGUAUGGGACUAUGCUUTT against Cp -0.0969
CCUGAUCCCAUGUAAAACATT against Sspn -0.35
GCCAAACGCAUCAUGGAAATT against Arglu1 -0.59
CGACAAGGGUUUUUAUUCUTT against Smcr8 -0.414
GGAGAAAACACAAUGUCUUTT against Limd1 0.441
GGAAGAAAACAUUUAGCCCTT against Mmd2 0.504
GGAGAAAAGAGUUUGCCCGTT against Wfdc12 -0.329
GGAAGAAGAUAAAGAGCGGTT against Nrgn -0.708
GGAAGCUCUUAAAAGGUUGTT against Hdhd2 0.226
GGUGAGCAAGAACAAAAAGTT against Chil6 -0.71
GGAGAUUGGACCACUAUGATT against Sec24d -1.31
CCUAGAGCCGUGUGCAUACTT against Plp2 0.891
GCACUGUGAGUGGAUACUUTT against Slc5a3 0.13
GGGCUGGCUACGAUAAGCUTT against Tes 1.53
GGGUCCUCUGAAAGUUACCTT against Fndc5 0.497
GAUGGAGAAACUGAAGAAGTT against Olfml2a -0.117
GGUUGGUGAACUUGGAGGUTT against Hspa1a 1.41
GGCCUCUUACAAAGUGAGATT against Supt7l -0.265
CCAAUUCGUGUUAAGGAACTT against Riox2 0.212
GGAUCCUUCGAAUCCUGAATT against Cst11 -0.372
CCUAGUGAAUCCUCUCGUATT against Eqtn 0.178
GGGAGAUAAAAAGUUAAGGTT against Bclaf1 1.38
GCCAGUGGUAGCGAUAUGATT against Zscan4c -0.263
UUAAGCCGCUUUUGAAGCUTT against Olfr1200 0.812
GGCUUCAAAGCAUGACCAGTT against Ccr1 -0.528
GCUUUAGUACAGGCCUCUATT against Tent4a 0.444
CCUAGACAUCAGUAAUGCGTT against Zbtb17 -0.43
GCUGAGACAUGUGGAGUAUTT against 4931429L15Rik 0.426
GGUUCUCUACAAAGUAAGUTT against Slc35e1 -0.0459
